This is part of a sample that, as a whole, favours compounds with a hit. Of some 83,000 tested, about 20% had one in any assay.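 Results are percent growth after 48 hours of single-concentration exposure. 100 means growth as in untreated cells, lower positive values show inhibition; negative values down to -100 show cell death.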 Unmarked numbers belong to inactive results. Activity calls are given as the source filed them.
test system: SNB-75 CNS; assay: NCI-60 one-dose screen, 48 h (100 = growth as untreated, 0 = no growth, -100 = all killed); details: 10 µM unless noted
Experimental: Growth inhibition of the SNB-75 human tumor cell line is measured as a screen for anti-cancer activity. Cells are grown in 96 well plates and exposed to the test compound for 48 hours. Compounds are tested at a single concentration, which is 10^-5 M for most compounds. The reported endpoint is percent growth (GI% or GIPRCNT), where numbers from 0 - 100% represent growth inhibition, and numbers from -100% - 0 represent cell death. For example, a value of 40 represents 60% growth inhibition. A value of 0 means no net growth occurred over the course of the experiment. A value of -40 indicates 40% of cells at the beginning of the experiment died by the end of the experiment. A value of -100 means all cells are dead at the end of the experiment.
NCI-60 Human Tumor Cell Lines Screen was performed using the standard one-dose NCI protocol, which is described in more detail at https://dtp.cancer.gov/discovery_development/nci-60/default.htm.
Compounds with GIPRCNT values below 10 were considered active. Activity score was based on GIPRCNT using the following formula: […]
Score is 0 for GIPRCNT values of 100 or above, 50 for GIPRCNT values of 0, and 100 for GIPRCNT values of -100.

SMILES | growth
Nc1ccc(Cl)c([N+](=O)[O-])c1 | 89.3%
COc1ccc(-c2cc(-c3ccc(Cl)cc3)nc(SCCCCCCC(=O)NO)n2)cc1 | 34.5%
O=C(O)CSCc1nnc2n(Cc3ccccc3)c(=O)c3c4c(sc3n12)CCCC4 | 87.4%
COc1ccc(NC(=O)Nc2ccc(-c3cccnc3)cc2N2CCC(CO)CC2)cc1 | 51.3%
COc1ccc(/C=C/C=C\C(=O)c2ccc(-n3ccnc3)cc2)cc1 | 90.8%
O=C1COCCN1c1ccc(NCc2cn(Cc3cccc4ccccc34)c3ccccc23)cc1 | 79.6%
CCOC(=O)/C(C#N)=C(\C)CCc1ccccc1 | 52.3%
O=C(Nc1cc(F)cc2cccnc12)c1cnc(N2CCNCC2)cn1 | 82.7%
CC(C)CCSC1=CC(=O)c2ccccc2C1=O | 7.99% (active)
CCCCCCSc1ncnc2nc[nH]c12 | 91.2%
Cc1cccc(C[C@H](NC(=O)Nc2ccc(Cl)cc2F)C(=O)N[C@@H]2C(=O)N3C[C@H](O)C[C@H]3C(=O)N3CCCC[C@H]3C(=O)N[C@@H](C)C(=O)N3C[C@H](C)C[C@H]3C(=O)O[C@H]2C)c1 | 4.64% (active)
O=C(Nc1cccnc1)c1ccc2ccc3ccc(C(=O)Nc4cccnc4)nc3c2n1 | 40.6%
Cc1cccc([N+](=O)[O-])c1I | 94.9%
CC(C)[N+](C)(C)CC(O)COc1cccc2ccccc12 (stereo not given) | 109%
COc1ccc2c(c1)c(-c1noc(C(=O)c3cn(C)c4ncc(Br)cc34)n1)cn2C | -12.8% (active)
CC1Cc2c(Cl)ncnc2N(C)c2ccc(O)cc21 (stereo not given) | 85%
O=S(=O)(c1ccc(N/N=C\c2ccccc2Cl)cc1)c1ccc(N/N=C/c2ccccc2Cl)cc1 | 61.5%
COc1ccc(OC)c([N+](=O)[O-])c1C(=O)CNC(C)=O | 107%
O=C(CCCCCCSc1nc(-c2ccc(Cl)cc2)cc(-c2ccc(Cl)cc2)n1)NO | 57.7%
Cc1ccc(-c2cc(-c3ccc(C)cc3)nc(NCCNc3ccnc4cc(Cl)ccc34)n2)cc1 | -30.2% (active)

SMILES | growth
CCN(CC)CC(C)Nc1ccc(C)c2sc3ccccc3c(=O)c12 (stereo not given) | 40.3%
O=C(Nc1ccc(CN2CCOCC2)c(C(F)(F)F)c1)c1nc2ccc3[nH]ncc3c2c2c1CCCC2 | 128%
CC1Cc2c(Cl)ncnc2N(C)c2ccc(Cl)cc21 (stereo not given) | 50.1%
Nc1nc(Nc2ccccc2)c2ncn(Cc3cc4c(cc3Br)OCO4)c2n1 | 18.8%
COc1ccc(C2CC(c3cc(OC)c(OC)c(OC)c3)=NN2C(C)=O)cc1OCC(=O)Nc1nc2ccc(C(F)(F)F)cc2s1 (stereo not given) | 37%
O=C(Nc1ccc(Cl)c(C(F)(F)F)c1)Nc1ccc(-c2cccnc2)cc1N1CCC(CO)CC1 | 85.4%
CC(=O)CC(=O)SC1=NCCS1 | 109%
O=[N+]([O-])c1cccc(N=NNc2cccc([N+](=O)[O-])c2)c1 | 94.4%
O=C(OCc1ccc2c(Cl)cc(Cl)c(O)c2n1)N1CCNCC1 | 48.4%
COc1ccc(-c2cc(-c3ccc(OC)c(OC)c3)nc(SCCCCCC(=O)NO)n2)cc1 | 46.2%
Cc1nn(-c2ccccc2)c(N2CCOCC2)c1-c1nc2ccc([N+](=O)[O-])cc2[nH]1 | 95.7%
Cc1ccc(-n2nc3n(/c2=N\C(=O)NS(=O)(=O)c2ccc(C)cc2)CCN3C2=NCCN2)cc1 | 85.6%
COc1cc(NN=C(c2ccc(O)cc2)c2ccc(O)cc2)c([N+](=O)[O-])cc1[N+](=O)[O-] | 98.4%
CCc1ccc(NC(=O)N[C@@H](Cc2cc(F)cc(F)c2)C(=O)N[C@@H]2C(=O)N3C[C@H](O)C[C@H]3C(=O)N3CCOC[C@H]3C(=O)N[C@@H](C)C(=O)N3C[C@H](C)C[C@H]3C(=O)O[C@H]2C)cc1 | 8.76% (active)
CCOC(=O)CCC[P+](c1ccccc1)(c1ccccc1)c1ccccc1 | 86.8%
CC1Cc2c(Cl)ncnc2N(C)c2ccccc21 (stereo not given) | 82.8%
Cc1cc(C)c(O)c(CNCCCCCCNCc2cc(C)cc(C)c2O)c1 | -23.7% (active)
CC(=O)n1cc(C=O)c2ccccc21 | 81.7%
O=C(Nc1cccc(F)c1)c1cc(=O)[nH]c2cc(Br)ccc12 | 43.7%
COC(=O)C(=Cc1ccccc1[N+](=O)[O-])C(=O)OC | 33.5%

From PubChem BioAssay (NCI)
